The values that follow come from PubChem BioAssay (NCI).

Assay [1] in a line: NCI Yeast Anticancer Drug Screen. Data for the rad50 strain (AID 155).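 Note: 0% = growth of vehicle-only cultures of the same strain.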 The conditions noted are these: S. cerevisiae rad50 strain growth inhibition, stronger effect = higher value. The essentials: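 Growth of the mutant yeast was measured after compound exposure and referenced to vehicle-treated cultures.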
Assay [2] can be described thus: NCI Yeast Anticancer Drug Screen. Data for the mec2-1 strain (AID 157). Particulars: S. cerevisiae mec2-1 strain, stronger effect = higher value. The essentials: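 Yeast mec2-1 mutant treated with compound. Readout: growth inhibition vs vehicle controls.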
Assay [3] can be described thus: NCI Yeast Anticancer Drug Screen. Data for the sgs1 mgt1 strain (AID 161).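 Note: 0% = growth of cultures given vehicle only.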 The conditions noted are these: S. cerevisiae sgs1 mgt1 strain, stronger effect = higher value. A digest of the protocol: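 Test agents were incubated with a DNA-repair-mutant yeast strain. Growth was then read and compared against vehicle-treated controls.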
A short description of assay [4]: NCI Yeast Anticancer Drug Screen. Data for the cln2 rad14 strain (AID 165).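 Note: 0% = growth equal to vehicle treated cultures.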 Particulars: S. cerevisiae cln2 rad14 strain, stronger effect = higher value. The essentials: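 cln2 rad14 yeast strain; compound exposure; growth inhibition read vs vehicle controls.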
Assay [5] is described as follows: NCI Yeast Anticancer Drug Screen. Data for the bub3 strain (AID 167). Particulars: S. cerevisiae bub3 mutant strain, stronger effect = higher value. The essentials: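 Whole-cell yeast assay. The mutant strain was incubated with compounds, and growth inhibition was determined by comparison with vehicle-treated cells.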
The nature of assay [6]: NCI Yeast Anticancer Drug Screen. Data for the mlh1 rad18 strain (AID 175). Particulars: S. cerevisiae mlh1 rad18 strain growth inhibition, stronger effect = higher value. The essentials:
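Yeast w/ defined DNA-repair lesions; compound exposure; growth vs vehicle controls → % inhibition.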

The mark [7] stands for this setting: at 5.0 µM (retest, dose inferred, filed as 0.5).
Setting [8] is: at 50.0 µM (retest, dose inferred, filed as 5.0).

The panel holds about 79,000 compounds, 15% with a hit somewhere; the sample as a whole holds those more often. Activity calls are given as the source filed them. Cut-off read from the data, not from the text of the source: active = growth inhibition above about 70%; inactive = the rest.

On to `CCCCCCCN(CCCCCCC)CC(=O)NC(=O)c1ccccc1`, for which the growth inhibition in assay [1] (setting [7]) is 29% (inactive); in assay [1] (setting [8]) it was 99% (active); in assay [1] (at 50.0 µM), 99.4% (active); in assay [2] (setting [7]) it was 21% (inactive); in assay [2] (setting [8]), 98% (active); in assay [2] (at 50.0 µM), 97.2% (active). Besides, the growth inhibition in assay [3] (setting [7]) is 23% (inactive); in assay [3] (setting [8]), 99% (active); in assay [3] (at 50.0 µM), 99.5% (active); in assay [4] (setting [7]) it was 33% (inactive); in assay [4] (setting [8]), 99% (active); in assay [4] (at 50.0 µM) it was 96.8% (active). Besides, the growth inhibition is 43% (inactive) in assay [5] (setting [7]); 99% (active) in assay [5] (setting [8]); 99.3% (active) in assay [5] (at 50.0 µM); 26% (inactive) in assay [6] (setting [7]); 99% (active) in assay [6] (setting [8]); 99.3% (active) in assay [6] (at 50.0 µM).
For `FC(F)(F)c1cccc(COCCN2CCN(Cc3cccc(C(F)(F)F)c3)CC2)c1`, the growth inhibition is 36% (inactive) in assay [1] (setting [7]); 98% (active) in assay [1] (setting [8]); 97.7% (active) in assay [1] (at 50.0 µM); 26% (inactive) in assay [2] (setting [7]); 98% (active) in assay [2] (setting [8]); 99.1% (active) in assay [2] (at 50.0 µM). Further, the growth inhibition was 46% (inactive) in assay [3] (setting [7]); 99% (active) in assay [3] (setting [8]); 99.1% (active) in assay [3] (at 50.0 µM); 33% (inactive) in assay [4] (setting [7]); 99% (active) in assay [4] (setting [8]); 96.5% (active) in assay [4] (at 50.0 µM). For the same compound, the growth inhibition is 29% (inactive) in assay [5] (setting [7]); 98% (active) in assay [5] (setting [8]); 98.2% (active) in assay [5] (at 50.0 µM); 21% (inactive) in assay [6] (setting [7]); 98% (active) in assay [6] (setting [8]); 99% (active) in assay [6] (at 50.0 µM).
As for `C=Nc1ccc2ccccc2c1Cc1c(O)ccc2ccccc12`, the growth inhibition in assay [1] (setting [7]) is 7% (inactive); in assay [1] (setting [8]) it was 99% (active); in assay [1] (at 50.0 µM), 97.2% (active); in assay [2] (setting [7]), 12% (inactive); in assay [2] (setting [8]) it was 99% (active); in assay [2] (at 50.0 µM), 97.2% (active). In addition, the growth inhibition in assay [3] (setting [7]) is 8% (inactive); in assay [3] (setting [8]) it was 99% (active); in assay [3] (at 50.0 µM), 97.4% (active); in assay [4] (setting [7]) it was -8% (inactive); in assay [4] (setting [8]), 99% (active); in assay [4] (at 50.0 µM), 96.5% (active). Further, the growth inhibition in assay [5] (setting [7]) was 1% (inactive); in assay [5] (setting [8]) it was 99% (active); in assay [5] (at 50.0 µM) it was 97.5% (active); in assay [6] (setting [7]), 11% (inactive); in assay [6] (setting [8]), 99% (active); in assay [6] (at 50.0 µM), 96.7% (active).
As for `CCN(CC)CC(O)c1ccc(/C=C/c2ccc(Cl)cc2)cc1` (stereo not given), the growth inhibition in assay [1] (setting [7]) is 12% (inactive); in assay [1] (setting [8]), 95% (active); in assay [1] (at 50.0 µM), 98.1% (active); in assay [2] (setting [7]), 6% (inactive); in assay [2] (setting [8]), 97% (active); in assay [2] (at 50.0 µM), 98% (active). The growth inhibition is 8% (inactive) in assay [3] (setting [7]); 98% (active) in assay [3] (setting [8]); 58.5% (inactive) in assay [3] (at 50.0 µM); 12% (inactive) in assay [4] (setting [7]); 97% (active) in assay [4] (setting [8]); 98.7% (active) in assay [4] (at 50.0 µM). For the same compound, the growth inhibition in assay [5] (setting [7]) was 17% (inactive); in assay [5] (setting [8]), 96% (active); in assay [5] (at 50.0 µM), 98.6% (active); in assay [6] (setting [7]), 15% (inactive); in assay [6] (setting [8]), 97% (active); in assay [6] (at 50.0 µM) it was 98.4% (active).
Turning to `O=C1C=CC(=O)N1c1ccc(-c2ccc(N3C(=O)C=CC3=O)cc2)cc1`, the growth inhibition in assay [1] (setting [7]) was 41% (inactive); in assay [1] (setting [8]), 68% (inactive); in assay [1] (at 50.0 µM), 48.3% (inactive); in assay [2] (setting [7]), 56% (inactive); in assay [2] (setting [8]), 87% (active); in assay [2] (at 50.0 µM), 35.6% (inactive). The growth inhibition in assay [3] (setting [7]) was 60% (inactive); in assay [3] (setting [8]), 82% (active); in assay [3] (at 50.0 µM), 60.6% (inactive); in assay [4] (setting [7]) it was 18% (inactive); in assay [4] (setting [8]) it was 57% (inactive); in assay [4] (at 50.0 µM), 27.1% (inactive). Also, the growth inhibition is 33% (inactive) in assay [5] (setting [7]); 80% (active) in assay [5] (setting [8]); 46% (inactive) in assay [5] (at 50.0 µM); 58% (inactive) in assay [6] (setting [7]); 79% (active) in assay [6] (setting [8]); 57.5% (inactive) in assay [6] (at 50.0 µM).
Consider `O=C(O)/C=C/c1ccc2c(c1)CCCC2`, for which the growth inhibition in assay [1] (setting [7]) was 0% (inactive); in assay [1] (setting [8]), 83% (active); in assay [1] (at 50.0 µM) it was 90.1% (active); in assay [2] (setting [7]), -8% (inactive); in assay [2] (setting [8]) it was 66% (inactive); in assay [2] (at 50.0 µM) it was 73% (active). For the same compound, the growth inhibition in assay [3] (setting [7]) is 3% (inactive); in assay [3] (setting [8]), 79% (active); in assay [3] (at 50.0 µM), 73.5% (active); in assay [4] (setting [7]), -28% (inactive); in assay [4] (setting [8]) it was 70% (active); in assay [4] (at 50.0 µM), 85.3% (active). The growth inhibition in assay [5] (setting [7]) is -11% (inactive); in assay [5] (setting [8]), 70% (active); in assay [5] (at 50.0 µM) it was 64% (inactive); in assay [6] (setting [7]), -19% (inactive); in assay [6] (setting [8]) it was 87% (active); in assay [6] (at 50.0 µM), 62.9% (inactive).
In the case of `Oc1cc(Br)cc2cccnc12`, the growth inhibition was 99% (active) in assay [1] (setting [7]); 99% (active) in assay [1] (setting [8]); 87.7% (active) in assay [1] (at 50.0 µM); 98% (active) in assay [2] (setting [7]); 99% (active) in assay [2] (setting [8]); 92% (active) in assay [2] (at 50.0 µM). Moreover, the growth inhibition in assay [3] (setting [7]) was 98% (active); in assay [3] (setting [8]), 99% (active); in assay [3] (at 50.0 µM) it was 84.3% (active); in assay [4] (setting [7]), 99% (active); in assay [4] (setting [8]), 99% (active); in assay [4] (at 50.0 µM) it was 89.5% (active). For the same compound, the growth inhibition was 99% (active) in assay [5] (setting [7]); 99% (active) in assay [5] (setting [8]); 88.7% (active) in assay [5] (at 50.0 µM); 99% (active) in assay [6] (setting [7]); 99% (active) in assay [6] (setting [8]); 83.8% (active) in assay [6] (at 50.0 µM).
Turning to `OCN(CO)c1ccc2c(c1)Cc1cc(F)ccc1-2`, the growth inhibition is 34% (inactive) in assay [1] (setting [7]); 97% (active) in assay [1] (setting [8]); 92.8% (active) in assay [1] (at 50.0 µM); -19% (inactive) in assay [2] (setting [7]); 99% (active) in assay [2] (setting [8]); 86.2% (active) in assay [2] (at 50.0 µM). The growth inhibition in assay [3] (setting [7]) was 41% (inactive); in assay [3] (setting [8]), 97% (active); in assay [3] (at 50.0 µM), 51.2% (inactive); in assay [4] (setting [7]), 1% (inactive); in assay [4] (setting [8]), 97% (active); in assay [4] (at 50.0 µM), 96.5% (active). Besides, the growth inhibition in assay [5] (setting [7]) was -5% (inactive); in assay [5] (setting [8]), 97% (active); in assay [5] (at 50.0 µM), 90.9% (active); in assay [6] (setting [7]) it was 59% (inactive); in assay [6] (setting [8]) it was 98% (active); in assay [6] (at 50.0 µM), 97.8% (active).
For the compound `Cc1ccnc2ccc3ccccc3c12`, the growth inhibition was -142% (inactive) in assay [1] (setting [7]); 22% (inactive) in assay [1] (setting [8]); -17.9% (inactive) in assay [1] (at 50.0 µM); -48% (inactive) in assay [2] (setting [7]); -38% (inactive) in assay [2] (setting [8]); -1% (inactive) in assay [2] (at 50.0 µM). Further, the growth inhibition in assay [3] (setting [7]) was -63% (inactive); in assay [3] (setting [8]), -21% (inactive); in assay [3] (at 50.0 µM) it was 20.4% (inactive); in assay [4] (setting [7]), -62% (inactive); in assay [4] (setting [8]), -49% (inactive); in assay [4] (at 50.0 µM) it was 22.3% (inactive). For the same compound, the growth inhibition in assay [5] (setting [7]) is -67% (inactive); in assay [5] (setting [8]), -18% (inactive); in assay [5] (at 50.0 µM), 31% (inactive); in assay [6] (setting [7]), -138% (inactive); in assay [6] (setting [8]), -55% (inactive); in assay [6] (at 50.0 µM) it was 33.3% (inactive).
With `CC(=O)OCc1ccc([N+](=O)[O-])o1`, the growth inhibition in assay [1] (setting [7]) is 2% (inactive); in assay [1] (setting [8]), 78% (active); in assay [1] (at 50.0 µM) it was 96.3% (active); in assay [2] (setting [7]), -7% (inactive); in assay [2] (setting [8]), 22% (inactive); in assay [2] (at 50.0 µM) it was 98.3% (active). Moreover, the growth inhibition in assay [3] (setting [7]) was 3% (inactive); in assay [3] (setting [8]), 67% (inactive); in assay [3] (at 50.0 µM) it was 64.3% (inactive); in assay [4] (setting [7]) it was 0% (inactive); in assay [4] (setting [8]), 96% (active); in assay [4] (at 50.0 µM), 98.2% (active). The growth inhibition in assay [5] (setting [7]) was -2% (inactive); in assay [5] (setting [8]), 73% (active); in assay [5] (at 50.0 µM), 98.9% (active); in assay [6] (setting [7]), 1% (inactive); in assay [6] (setting [8]), 86% (active); in assay [6] (at 50.0 µM) it was 98% (active).
